Pf apPOL block = Pf-apPOL DNA polymerase inhibition | Recombinant Pf-apPOL, molecular beacon fluorescence, 1.5 h | inhibition, % at 10 µM | hit rate 0.25% among 210,000 | AID 1794808
mHTT CaM bind = mHTT-calmodulin interaction abrogation; P42858; AlphaScreen His-mHTT/GST-CaM binding, luminescence; inhibition, % at 15 µM; hit rate 3.6% among 190,000; AID 1671202;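 note: 0% = both proteins with DMSO and 100% = one protein alone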
* hit, by the source's call. The full list was thinned out, with hits kept by preference. Cut-off read from the data, not from the text of the source: active = inhibition above about 50%; inactive = the rest.

Results for CN1CCN(Cc2cncc(-c3cc4ccccc4s3)c2)CC1 ?
Pf apPOL block: -1; mHTT CaM bind: 55*

What do the screens show for `Fc1ccc(NC/C=C/c2ccco2)cc1Cl`?
Pf apPOL block: -2; mHTT CaM bind: 91*

What do the screens show for `CCCCC[C@H](C)N1C[C@@H](COCc2ccccc2)Oc2cc(N3CC[C@H](N(C)C)C3)ccc2S1(=O)=O`?
Pf apPOL block: -11; mHTT CaM bind: -13

How did Cc1ccc(CN2C(=O)CCc3c(C)nc(-c4ccccc4)nc32)o1 do in these assays?
Pf apPOL block: 20; mHTT CaM bind: 90*

How did O=C1Nc2ccc(Br)cc2/C1=C/C1CC=CCC1 (stereo not drawn) do in these assays?
Pf apPOL block: 4; mHTT CaM bind: 51*

What do the screens show for `COc1nccnc1NS(=O)(=O)c1ccc(NC(=O)c2ccccc2Cl)cc1`?
Pf apPOL block: -8; mHTT CaM bind: 18

What do the screens show for `Cc1cc(O)c(C(C[N+](=O)[O-])c2ccc(Cl)cc2Cl)c(=O)o1` (stereo not drawn)?
Pf apPOL block: 2; mHTT CaM bind: 3

How did Cc1ccc(S(=O)(=O)Nc2ccc(Cl)cc2)cc1[N+](=O)[O-] do in these assays?
Pf apPOL block: -1; mHTT CaM bind: 9

What do the screens show for `COc1ccc(N2CC(c3noc(-c4ccsc4)n3)CC2=O)cc1` (stereo not drawn)?
Pf apPOL block: 8; mHTT CaM bind: 1

Results for COC(=O)c1sc2ccccc2c1NC(=O)c1cccc(S(C)(=O)=O)c1 ?
Pf apPOL block: 2; mHTT CaM bind: 8

Results for Cc1ccc(NC(=O)CN2CCc3ccccc3C2C(=O)N2CCCC2)cc1Cl (stereo not drawn) ?
Pf apPOL block: -4; mHTT CaM bind: 64*

Results for CC1C(=O)N(c2ccccc2Cl)CCN1C(=O)c1cccs1 (stereo not drawn) ?
Pf apPOL block: 0; mHTT CaM bind: -5

What do the screens show for `COc1cc(NC(=O)Cn2cnc([N+](=O)[O-])n2)cc([N+](=O)[O-])c1`?
Pf apPOL block: 2; mHTT CaM bind: 3

Results for O=C(Nc1nnc(-c2ccsc2)o1)c1cc(-c2ccccc2)on1 ?
Pf apPOL block: -228; mHTT CaM bind: -4

Results for O=C(NCCCc1ccccc1)c1ccc2c(c1)NC(=O)C1CCCN21 (stereo not drawn) ?
Pf apPOL block: 4; mHTT CaM bind: 67*

Results for Cc1nc2c(C(=O)NCCc3ccc(Cl)cc3)cnn2c(C)c1Cc1ccccc1 ?
Pf apPOL block: -7; mHTT CaM bind: 53*

What do the screens show for `Cc1ccc(C)c(N=Cc2cc3c(cc2[N+](=O)[O-])OCO3)c1`?
mHTT CaM bind: 66*

What do the screens show for `CN1CCC(N2CCN(C(=O)c3cc4cn(C5CC5)cc4s3)CC2)CC1`?
Pf apPOL block: -1; mHTT CaM bind: -2

Results for CCc1ccc(NC(=O)N2CCn3cccc3C2Cc2ccccc2)cc1 (stereo not drawn) ?
Pf apPOL block: -2; mHTT CaM bind: 18

How did COc1cc(OC)c2ccc(=O)oc2c1C(CCN1CCCC(C)C1)c1ccc2c(c1)OCO2 (stereo not drawn) do in these assays?
Pf apPOL block: -8; mHTT CaM bind: 17

Results for CCCCNC(=O)c1cnn2c(C)c(Cc3ccc(Cl)cc3)c(C)nc12 ?
Pf apPOL block: -6; mHTT CaM bind: 11

Results for CCc1onc(C)c1C1CCCN1C(=O)c1c(-c2c(F)cccc2Cl)noc1C (stereo not drawn) ?
Pf apPOL block: 5; mHTT CaM bind: 2

Results for Cc1ccc(NC(=O)N2CC3CCCN3c3ccccc32)c(Cl)c1 (stereo not drawn) ?
Pf apPOL block: -1; mHTT CaM bind: 76*

What do the screens show for `COc1ccc(C2N(c3ccc(OC)c(Cl)c3)C(=O)C3CCCN32)cc1` (stereo not drawn)?
Pf apPOL block: -4; mHTT CaM bind: -3

How did O=c1[nH]c2c(s1)C(c1cccnc1)C1C3CCC(C3)C1S2 (stereo not drawn) do in these assays?
Pf apPOL block: -4; mHTT CaM bind: -2

Results for COc1cc(CNc2ccc3c(c2)CCC3)c([N+](=O)[O-])cc1OC ?
Pf apPOL block: 1; mHTT CaM bind: 71*

How did O=[N+]([O-])c1ccccc1CNc1ccc(F)c(F)c1 do in these assays?
Pf apPOL block: -3; mHTT CaM bind: 24

How did O=C(NCc1ccccn1)c1cc2n(n1)CCCN(Cc1ccc(F)cc1)C2=O do in these assays?
Pf apPOL block: -5; mHTT CaM bind: -6

What do the screens show for `CC(C)(C)c1ccc(/C=C2\C(=O)Nc3ccc(Br)cc32)cc1`?
Pf apPOL block: -7; mHTT CaM bind: 90*

What do the screens show for `COc1cccc(Nc2ncc3c(n2)CCN(Cc2ccc(N(C)C)cc2)C3)c1`?
Pf apPOL block: -4; mHTT CaM bind: 73*

Results for O=S(=O)(NCCn1ccc2ccccc21)c1ccc(Cl)cc1 ?
Pf apPOL block: 0; mHTT CaM bind: -2

Results for COc1ccc(C2C3=C(CCCC3=O)Nc3nc(-c4cccc(C)c4)nn32)cc1OC (stereo not drawn) ?
Pf apPOL block: -2; mHTT CaM bind: 86*

High-throughput results from PubChem BioAssay.
